Test results published in the supplement of paper PMC13380429.
Structures can show the parent of a compound that is named as a salt.

Test system: Vero E6 infected with SARS-CoV-2
Assay: inhibition of SARS-CoV-2 cytopathic effect; higher = more antiviral protection, active = above 15
Conditions: 48 h

Measured: inhibition of SARS-CoV-2 cytopathic effect

O=c1ncn2nc(Sc3ccc(F)cc3F)ccc2c1-c1c(Cl)cccc1Cl
inactive: 1 nM 1.28% | 8.33 nM -0.16% | 100 nM -1.32% | 833.33 nM 1.03% | 10000 nM 1.38%

CC1=C(C(=O)OC2CCCCC2)C(c2ccc([N+](=O)[O-])cc2)C2=C(CC(C)(C)CC2=O)N1 (stereo not given)
active: 10000 nM 23.1%
inactive: 1 nM -1.14% | 8.33 nM -1.2% | 100 nM -1.86% | 833.33 nM 1.14%

c1cc(Cc2cnc[nH]2)ccn1 [immethridine]
inactive: 1 nM 0.32% | 8.33 nM 2.15% | 100 nM 0.76% | 833.33 nM 4.67% | 10000 nM 1.99%

Cc1cc(OCc2nnc(SC3CCCC3)n2-c2cccnc2)ccc1-c1ccc(S(C)(=O)=O)cc1
inactive: 1 nM -0.48% | 8.33 nM 0.31% | 100 nM 1.82% | 833.33 nM 5.04% | 10000 nM -19.7%

NC(=S)N/N=C/c1ccncc1 [perchlozone]
inactive: 1 nM 2.2% | 8.33 nM 1.74% | 100 nM 0.96% | 833.33 nM 2.38% | 10000 nM 3.63%

CC(C)OC(=O)OCOP(=O)(CO[C@H](C)Cn1cnc2c(N)ncnc21)OCOC(=O)OC(C)C [tenofovir-disoproxil]
inactive: 1 nM 0.65% | 8.33 nM -1.58% | 100 nM 3.17% | 833.33 nM -4% | 10000 nM -9.11%

CC(=O)Oc1cc2c(s1)CCN(C(C(=O)C1CC1)c1ccccc1F)C2 (stereo not given) [prasugrel]
inactive: 1 nM 2.32% | 8.33 nM 1.62% | 100 nM 0.43% | 833.33 nM 2.1% | 10000 nM -0.82%

CCCCOc1ccc(-c2cncc(C(=O)NCc3cccnc3N3CCOCC3)c2)cc1Cl
inactive: 1 nM -0.69% | 8.33 nM -2.48% | 100 nM -0.55% | 833.33 nM -1.43% | 10000 nM -3.95%

CC[C@H]1[C@@H]2C[C@H]3[C@@H]4N(C)c5ccccc5[C@]45C[C@@H]([C@@H]2[C@H]5O)N3[C@@H]1O [ajmaline]
inactive: 1 nM -1.1% | 8.33 nM -2.42% | 100 nM 0.36% | 833.33 nM 0.5% | 10000 nM -1.16%

CCCCCCCCCCC(CO)CCCCCCCC (stereo not given) [2-octyldodecan-1-ol]
inactive: 1 nM 1.79% | 8.33 nM -0.7% | 100 nM 0.48% | 833.33 nM 0.76% | 10000 nM 0.34%

CCCOc1ccc(S(=O)(=O)N2CCN(CCO)CC2)cc1-c1nc2c(CCC)cn(CC)c2c(=O)[nH]1 [mirodenafil]
inactive: 1 nM -1.57% | 8.33 nM 0.66% | 100 nM -2.49% | 833.33 nM -3.18% | 10000 nM -6.03%

O=C(O)c1cc(/N=N/c2ccc(S(=O)(=O)Nc3ccccn3)cc2)ccc1O [sulfasalazine]
inactive: 1 nM -0.13% | 8.33 nM -2.23% | 100 nM -0.23% | 833.33 nM -1.38% | 10000 nM 0.47%

Cc1c(S(=O)(=O)O)oc2c1C(=O)C(=O)c1c-2ccc2c1CCCC2(C)C [sodium-tanshinone-II-A-sulfonate]
inactive: 1 nM -6.63% | 8.33 nM -8.06% | 100 nM -4.77% | 833.33 nM -7.14% | 10000 nM -10.1%

CCN(CCCc1ccccc1)CCCc1ccccc1 [alverine]
inactive: 1 nM -0.33% | 8.33 nM 1.03% | 100 nM -0.23% | 833.33 nM -0.58% | 10000 nM -0.57%

CC(C)[C@@H](CS(=O)(=O)C(C)C)N1C(=O)[C@@](C)(CC(=O)O)C[C@H](c2cccc(Cl)c2)[C@H]1c1ccc(Cl)cc1
inactive: 1 nM 2.3% | 8.33 nM 3.7% | 100 nM 3.54% | 833.33 nM 4.65% | 10000 nM 4.3%

Cn1c(Nc2ccc(C(F)(F)F)cc2)nc2cc(Oc3ccnc(-c4ncc(C(F)(F)F)[nH]4)c3)ccc21
inactive: 1 nM 0.79% | 8.33 nM 1.69% | 100 nM 0.4% | 833.33 nM 0.16% | 10000 nM 4.48%

CS(=O)(=O)c1ccc(-c2cn3ccccc3n2)cc1 [zolimidine]
inactive: 1 nM -3.68% | 8.33 nM 0.55% | 100 nM 3.07% | 833.33 nM -5.22% | 10000 nM -2.8%

C=C(C)CN1CC[C@]23c4c5ccc(O)c4O[C@H]2c2[nH]c4ccccc4c2C[C@@]3(O)C1C5
inactive: 1 nM 1.25% | 8.33 nM -1.87% | 100 nM 0.33% | 833.33 nM 0.21% | 10000 nM 1.05%

CS(=O)(=O)Nc1ccc(Cc2noc(-c3ccc4[nH]cc(CCN)c4c3)n2)cc1
inactive: 1 nM -2.75% | 8.33 nM -0.95% | 100 nM -2.42% | 833.33 nM -1.18% | 10000 nM -1.18%

CCC(=O)N1CCN(c2ccc(-n3c(=O)ccc4cnc5ccc(-c6cnc7ccccc7c6)cc5c43)cc2C(F)(F)F)CC1 [torin-1]
inactive: 1 nM 1.59% | 8.33 nM -1.08% | 100 nM 0.88% | 833.33 nM -0.28% | 10000 nM -0.2%

O=C(O)c1cccnc1 [niacin]
inactive: 1 nM 1.07% | 8.33 nM 0.1% | 100 nM 0.52% | 833.33 nM 0.71% | 10000 nM 4.53%

CCN(CC)CCN(Cc1ccc(-c2ccc(C(F)(F)F)cc2)cc1)C(=O)Cn1c(SCc2ccc(F)cc2)nc(=O)c2c1CCC2 [darapladib]
inactive: 1 nM 1.47% | 8.33 nM 1.73% | 100 nM -1.85% | 833.33 nM -2.02% | 10000 nM -25.3%

O=c1c(-c2ccc(O)cc2)coc2cc(O)cc(O)c12 [genistein]
inactive: 1 nM -1.79% | 8.33 nM 1.66% | 100 nM 2.02% | 833.33 nM 3.3% | 10000 nM -1.82%

C[C@H](CCC(=O)O)[C@H]1CC[C@H]2[C@@H]3CC[C@@H]4C[C@H](O)CC[C@]4(C)[C@H]3C[C@H](O)[C@]12C [deoxycholic-acid]
inactive: 1 nM -0.18% | 8.33 nM 0.25% | 100 nM -1.84% | 833.33 nM -1.15% | 10000 nM -0.42%

O=P(O)(O)C(Cl)(Cl)P(=O)(O)O [clodronic-acid]
inactive: 1 nM 0.55% | 8.33 nM 0.27% | 100 nM 0.5% | 833.33 nM 2.21% | 10000 nM -1.06%

CC(C)c1cc(-c2ccc(F)c3ccccc23)nc(N)n1
inactive: 1 nM 0.6% | 8.33 nM 1.62% | 100 nM -1.61% | 833.33 nM -3.71% | 10000 nM -2.34%

CC(=O)[O-].CC(=O)[O-].N.NC1CCCCC1.[Cl-].[Cl-].[Pt+4] [satraplatin]
active: 10000 nM 23.8%
inactive: 1 nM 3.89% | 8.33 nM -0.13% | 100 nM 2.26% | 833.33 nM 1.69%

COc1ccc2cccc(CCNC(C)=O)c2c1 [agomelatine]
inactive: 1 nM -0.83% | 8.33 nM 0.82% | 100 nM -2.18% | 833.33 nM -1.63% | 10000 nM 0.7%

CN[C@@H]1[C@H](O[C@H]2[C@H](O[C@H]3[C@H](O)[C@@H](O)[C@H](N=C(N)N)[C@@H](O)[C@@H]3N=C(N)N)O[C@@H](C)[C@]2(O)C=O)O[C@@H](CO)[C@H](O)[C@H]1O [STREPTOMYCIN SULFATE [5mM; 10% aq DMSO + 5mM ethanolamine]]
inactive: 1 nM -0.46% | 8.33 nM -1.64% | 100 nM -0.12% | 833.33 nM 1.53% | 10000 nM 0.2%

CCN(CC)CCNC(=O)c1cc(Cl)c(N)cc1OC [metoclopramide]
inactive: 1 nM -0.44% | 8.33 nM 0.96% | 100 nM 0.31% | 833.33 nM -0.29% | 10000 nM -1.37%

O=C(Nc1cccnn1)N1CCC(=Cc2cccc(Oc3ccc(C(F)(F)F)cn3)c2)CC1
inactive: 1 nM 0.89% | 8.33 nM 1.24% | 100 nM -0.76% | 833.33 nM -0.98% | 10000 nM -3.19%

O=C(NCCCN1CCOCC1)c1cnn2c(-c3ccccc3)cc(-c3ccccc3)nc12 [reversan]
inactive: 1 nM 12.1% | 8.33 nM 0.65% | 100 nM 1.42% | 833.33 nM 0.17% | 10000 nM -6.41%

Cc1cc(CC(C)CC(C)(C)C)n(O)c(=O)c1 (stereo not given) [piroctone-olamine]
inactive: 1 nM -1.12% | 8.33 nM 3.7% | 100 nM 3.23% | 833.33 nM 1.26% | 10000 nM -1.5%

C[C@H]1[C@H](NC(=O)/C(=N\OC(C)(C)C(=O)O)c2csc(N)n2)C(=O)N1S(=O)(=O)O [aztreonam]
inactive: 1 nM 3.78% | 100 nM 1.14% | 833.33 nM -1.55% | 10000 nM 0.92%
active: 8.33 nM 20%

O=C(Nc1ccccc1)c1ccccc1O [salicylanilide]
inactive: 1 nM -4.46% | 8.33 nM -2.22% | 100 nM -1.24% | 833.33 nM 1.14% | 10000 nM 0.54%

CC(C)NCC(O)c1ccc(N)c(C#N)c1 (stereo not given) [cimaterol]
inactive: 1 nM 6.86% | 8.33 nM 6.95% | 100 nM 10.5% | 833.33 nM 3.99% | 10000 nM 4.49%

Cc1ccc(C)c([C@H](O)CNC(C)C)c1 [benzenemethanol,-2,5-dimethyl-[[(1-methylethyl)amino]methyl]]
inactive: 1 nM -1.13% | 8.33 nM 2.02% | 100 nM 0.03% | 833.33 nM 0.15% | 10000 nM 1.34%

O=C1NC(=O)/C(=C/c2ccc(-c3ccc(F)cc3O)o2)S1
inactive: 1 nM -0.52% | 8.33 nM -0.98% | 100 nM -0.46% | 833.33 nM -1.39% | 10000 nM -0.94%
